Compounds with a hit are over-represented: about 8.1% of the library has one in this group of screens.
ELG1 DNA repair: qHTS screen for small molecules that inhibit ELG1-dependent DNA repair in human embryonic kidney (HEK293T) cells expressing luciferase-tagged ELG1; HEK293T ELG1-luciferase reporter, luminescence, 16 h; DNA damage induced by 5-fluorouridine; Potency, µM (top dose mostly 46.1 µM), for inactives: at the top dose activity change, negative = inhibition, actives largely listed as inhibitors; 330,000 tested, 2.3% active; also: % is scaled to controls: 0 for no effect and ±100 for the full control effect; nearly all actives have a fitted effect of over 55% in size
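Quantitative HTS, concentration-response format. 2,000 cells/well co-treated with 5-fluorouridine and compound, 16 hr in 5% CO2 at 37 °C; ONE-Glo luminescence read after 30 min.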
KB-V1 cytotox: qHTS assay for MDR1-selective chemotherapeutics: Primary screen using the drug-selected MDR subline cells KB-V1; KB-V1 MDR cells viability, CellTiter-Glo, 72 h; Potency, µM (titrated, usually from 46.1 µM), actives largely listed as cytotoxic; 400,000 tested, 3.4% active; also: % is scaled to controls: 0 for no effect and ±100 for the full control effect; nearly all actives have a fitted effect of over 60% in size
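Cytotoxicity via CellTiter-Glo luminescence after 72 h compound exposure at 37 degrees C. Cells: drug-selected KB-V1 line, DMEM phenol-red free plus 10% FBS. Compounds tested at multiple concentrations; normalized data fitted to concentration-effect curves.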
MCF10A rereplic: A quantitative high throughput screen for small molecules that induce DNA re-replication in MCF 10a normal breast cells; MCF 10A DNA re-replication, Hoechst nuclear intensity, 48 h; Potency, µM (series often up to 46.1 µM), inactives show at the highest dose activity, positive = re-replication, hits mostly activators; 350,000 tested, 2.9% active; AID 624296, 2012; also: % of control where 0% means no effect; nearly all actives have a fitted effect of over 50% in size
KB-3-1 tox: qHTS assay for MDR1-selective chemotherapeutics: Primary screen using the parental adenocarcinoma cell KB-3-1 | Potency, µM (highest dose often 46.1 µM), hits mostly cytotoxic | 400,000 tested, 1.4% active | KB-3-1 viability, CellTiter-Glo ATP luminescence, 72 h; also: % is scaled to controls: 0 for no effect and ±100 for the full control effect; nearly all actives have a fitted effect of over 60% in size
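Cytotoxicity measured as CellTiter-Glo luminescence after 72 h at 37 C. Compound titrations were pinned onto drug-naive KB-3-1 parental adenocarcinoma cells grown in DMEM with 10% FBS, and normalized data fitted to concentration-response curves.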
SW480 rerep: A quantitative high throughput screen for small molecules that induce DNA re-replication in SW480 colon adenocarcinoma cells. SW480 DNA re-replication, Hoechst DNA content imaging, 48 h. Potency, µM (series often up to 46.1 µM), for inactives: top-dose re-replication activation, most hits filed as activators. AID 624297, 2012. 340,000 tested, 1.8% active; also: % of control where 0% means no effect; nearly all actives have a fitted effect of over 55% in size
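Compounds, transferred as 23 nL by pin tool, were incubated with cells for 48 hr; DNA content per nucleus was then quantified by Hoechst staining and fluorescence plate imaging.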
The depositor's hits bear a star; i = inactive; ? = inconclusive; . = not tested or not shown; [ ] = remark or other dose. Calls follow the shape of the dose curve; as a rule, active = well fitted curve in the direction sought with a large enough effect; inconclusive = small, poorly fitted or top-dose-only effect, or another doubt; inactive = no such curve, though single readings can be large; an effect the other way counts as inactive or inconclusive. Potency is read from the fitted curve at half-maximal effect.

SMILES | ELG1 DNA repair | KB-V1 cytotox | MCF10A rereplic | KB-3-1 tox | SW480 rerep
CCc1cccc(NC(=O)Cn2c(=O)n(CC3CCC(C(=O)NCCc4ccccc4)CC3)c(=O)c3ccccc32)c1 (configuration not stated) | . | i | . | 15µM* | .
CCCCCC(=O)NC(=S)Nc1cccc(-c2nc3ncccc3o2)c1 | ? | i | -1% | i | -1%
C[C@@H](OC(=O)c1[nH]cnc1C(=O)NCc1ccc(CNC(=O)OC(C)(C)C)cc1)c1ccccc1 | 13µM* | ? | ? | ? | ?
CC(C)OCCCNC(=O)c1c(N)n(/N=C/c2ccccn2)c2nc3ccccc3nc12 | 7.3µM* | ? | 4.1µM* | i | 21µM*
COc1ccc(C(=O)/C=C/C(=O)N(CC(=O)NC2CCCCC2)Cc2cccs2)c(O)c1 | ? | ? | 18µM* | ? | ?
Cc1ccc(C(OCC(C)(C)C[N+](C)(C)C)c2ccccc2)cc1 (configuration not stated) | ? | i | 7% | i | -5%
CSc1nc(N)nc(SCC(=O)c2ccc(C)cc2)c1C#N | 13% | i | 5.8µM* | i | ?
CCc1nnc(NC(=O)C2Cc3ccccc3CN2S(=O)(=O)CC)s1 (configuration not stated) | 3% | i | 4% | i | 1%
O=C(NCC(c1ccco1)N1CCCC1)c1cn(-c2ccccc2)nc1-c1ccc(F)cc1 (configuration not stated) | ? | i | 21µM* | i | ?
FC(F)(F)c1cc(Cl)c2nc(-c3ccccc3)cn2c1 | ? | i | 15µM* | i | 1%
CCN1CCN(C(=O)c2cc(=O)c3cc(C)ccc3o2)CC1 | 12% | i | 12% | i | 2%
O=C1C2C3C=CC(C4CC34)C2C(=O)N1/N=C/c1ccc([N+](=O)[O-])o1 (configuration not stated) | ? | ? | 3.3µM* | 16µM* | 10µM*
CCOC(=O)C1=C(C)NC2=C(C(=O)C(C(=O)OCC)C(c3ccco3)C2)C1c1ccccc1C (configuration not stated) | . | i | . | i | .
Cc1ccc(C(=O)/C=C/C(=O)c2ccc(C)cc2)cc1 | ? | i | 3.7µM* | i | -3%
CC(=O)N/N=C/c1ccc([N+](=O)[O-])o1 | . | . | ? | . | 10%
Cc1cc2nc(-c3ccc(SCc4ccccc4C#N)nc3)[nH]c2cc1C | ? | 21µM* | 13% | i | ?
COc1cc(NC(=O)CSc2nnc3n2C(C)(C)Cc2ccccc2-3)cc(OC)c1 | 22µM* | i | 14% | i | 6%
COc1cccc(/C=N\NC(=O)c2ccc(Cn3cc(Br)c([N+](=O)[O-])n3)o2)c1O | ? | ? | ? | ? | 0.73µM*
CC1CCCC(NC(=O)C2COc3ccccc3O2)C1C (configuration not stated) | 0% | 13µM* | 12% | i | -7%
COc1ccc(C(=O)c2sc(Nc3ccccc3)nc2N)cc1OC | ? | 15µM* | ? | ? | ?
CN(c1cccc2cccnc12)S(=O)(=O)c1ccccc1 | 10% | i | -12% | i | -28%
COc1ccc(C)cc1NC(=O)CNC(c1ccccc1)c1ccccc1 | -8% | i | ? | i | 25%
Cn1cc(Cl)c(C(=O)Nc2nc3ccccc3s2)n1 | ? | 18µM* | -12% | i | 2%
COc1ccc(C(=O)NC2CCCc3ccccc32)cc1[N+](=O)[O-] (configuration not stated) | -22% | 5.8µM* | ? | ? | ?
CC(Nc1ccc(Br)cc1)C(=O)NC(=O)NC1CCCCC1 (configuration not stated) | . | i | . | i | .
SMILES | ELG1 DNA repair | KB-V1 cytotox | MCF10A rereplic | KB-3-1 tox | SW480 rerep
O=C(COc1ccc(Br)cc1Cl)NC(=O)NC1CCCC1 | ? | i | 0% | i | 0%
Cc1cc(C)cc(C(O)c2ncc(-c3ccccc3)[nH]2)c1 (configuration not stated) | . | i | . | i | .
CCOc1ccc(-c2nnc3ccc(SCC(=O)Nc4nc5ccccc5s4)nn23)cc1 | 7.3µM* | i | 3% | i | -4%
Cc1ccc(NC(=O)CN2CCN(C)CC2)cc1Br | -11% | i | 1% | i | 2%
Cc1nnc(NC(=O)CSc2nnc3scc(-c4ccc(C)c(C)c4)n23)s1 | 0% | 21µM* | 3% | i | 1%
Cc1ccc(-n2ncc(C(=O)NCc3ccccc3)c2C2CCN(C(=O)OC(C)(C)C)CC2)cc1 | . | i | . | i | .
Cc1ccc(OCc2cc(=O)n3cc(C)sc3n2)c(C)c1 | . | i | . | i | .
N#Cc1cccc(NC(=O)C2SC(=Nc3ccccc3)C(C(=O)N3CCOCC3)=C2N)c1 (configuration not stated) | ? | i | -2% | i | 0%
Cc1ccc(N=C2SC(C(=O)Nc3ccc(OC(F)(F)F)cc3)C(N)=C2C(=O)Nc2c(C)cc(C)cc2C)cc1 (configuration not stated) | -24% | ? | 3.7µM* | ? | 12%
Cc1nc2c(O)c3c(c(O)c2nc1C)C1C=CC3CC1 | . | ? | 5.2µM* | i | 3.3µM*
COc1ccc(-n2cc(CN[C@H]3CCCCNC3=O)c(-c3cccc(F)c3)n2)cc1 | ? | i | -6% | i | -4%
Cc1ccc(CNc2ccc3c(c2)ncn3C)cc1 | ? | i | 1% | i | -4%
CCOC(=O)C1CCCN(C(=O)CN2C(=O)c3ccccc3C2=O)C1 (configuration not stated) | 5% | i | 0% | i | -2%
O=C(N/C(=C/c1ccccc1Cl)C(=O)N1CCOCC1)c1ccccc1 | 6% | i | 15% | i | -3%
CCc1c(C)nc2ncnn2c1N1CCC(C(=O)Nc2ccccc2)CC1 | 21µM* | ? | 1% | i | -10%
CCN1/C(=C/C=C/c2oc3ccc(-c4ccccc4)cc3[n+]2CC)Oc2ccc(-c3ccccc3)cc21 | 12µM* | 15µM* | -9% | 9.2µM* | ?
Cc1cc(NC(=O)NC(=O)c2ccccc2NC(=O)CN(C)C)ccc1Oc1ncc(Br)cn1 | . | 2.1µM* | 15µM* | 2.9µM* | 6.5µM*
O=C(COC(=O)c1ccc([N+](=O)[O-])o1)NCc1ccccc1 | 2% | i | 2% | i | 1%
Cc1ccc(NC(=O)C(Cc2ccccc2)NS(=O)(=O)c2ccc3c(c2)c(=O)n(C)c(=O)n3C)cc1 (configuration not stated) | . | i | . | i | .
CCCCc1c(-c2cccc(Br)c2)ncn1CCc1ccccc1OC | . | 10µM* | . | ? | .
COC(=O)C1(C(=O)OC)C2CCCCC2N(S(=O)(=O)c2ccc(C)cc2)[C@@H]1CC(C)=O (some centres not stated) | . | ? | . | i | .
